A selection: hits, their analogues and other compounds. The true share with any hit is near 20%.
HCMV antiviral = qHTS Assay for inhibitors of the human cytomegalovirus (HCMV) | activity change, negative = inhibition, % at 57.5 µM | 410,000 tested, 4.5% active | HFF cells, HCMV-luciferase reporter, 72 h; stronger effect = lower value; in the data active means activity change below about -60%; inconclusive means no clear call, values can overlap the other calls; inactive means above about -39%; further: on the % scale 0 is the no-effect control and ±100 the full control effect
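Cell-based, HFFs, 1000 cells/well, 16 h 37C; cpds in DMSO + HCMV-luc, MOI 1 PFU/cell; 72 h 37C; OneGlo luminescence after 5 min RT; norm. to buffer vs Salinomycin 10uM.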
Pf growth 96h = Primary qHTS for delayed death inhibitors of the malarial parasite plastid, 96 hour incubation. P. falciparum luciferase reporter growth, 96 h. Potency, µM (highest dose often 28.7 µM), for the others: top-dose activity change, negative = inhibition, actives largely listed as inhibitors. 320,000 tested, 6.9% active. AID 504834, 2011; further: potency means the concentration at half of the fitted maximal effect; on the % scale 0 is the no-effect control and ±100 the full control effect
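Two parasite generations (96 h, 37 C, 5% CO2) of compound exposure in infected erythrocytes (0.05% parasitemia, 2% hematocrit). Luciferase-reporter P. falciparum; decreased luminescence indicates inhibited growth, aimed at apicoplast-acting delayed death.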
Pf growth 48h = Primary qHTS for delayed death inhibitors of the malarial parasite plastid, 48 hour incubation | P. falciparum luciferase growth in erythrocytes, 48 h | Potency, µM (highest dose often 28.7 µM), without a hit: top-dose activity change, negative = inhibition, hits mostly inhibitors | 310,000 tested, 5.9% active; further: potency means the concentration at half of the fitted maximal effect; on the % scale 0 is the no-effect control and ±100 the full control effect
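Growth was read as firefly luciferase luminescence after a 48 h, 37 C, 5% CO2 exposure of compounds to reporter-bearing P. falciparum cultures (0.1% parasitemia, 2% hematocrit final) in Albumax-supplemented RPMI 1640.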
Cycloheximide cs = Cycloheximide Counterscreen for Small Molecule Inhibitors of Shiga Toxin | cell reporter, cycloheximide protein synthesis inhibition counterscreen | 300,000 tested, 12% active | max response, %; in the data active means max response mostly above about 13%, no sharp cut-off; inactive means mostly below about 14%; further: read at 38.3 µM for the half of the compounds with a filed dose; 0% is about no effect
Shiga toxin inh = A qHTS for Small Molecule Inhibitors of Shiga Toxin | Vero cells, Shiga toxin protein synthesis inhibition reporter | inhibition, % at 38.7 µM | 290,000 tested, 9.2% active; in the data active means inhibition mostly above about 28%, no sharp cut-off; inactive means mostly below about 43%; further: 0% is about no effect
An asterisk follows results filed as active; ? = inconclusive; . = no result shown; ! = a repeat was not active; [ ] = dose if it differs, or a comment. Unless noted, the call rests on the fitted dose curve; in most records, active means well fitted inhibition curve with a large enough effect; inconclusive means small, poorly fitted or top-dose-only effect, or another doubt; inactive means no such curve, though single readings can be large or run the other way.

SMILES	HCMV antiviral	Pf growth 96h	Pf growth 48h	Cycloheximide cs	Shiga toxin inh
COc1ccc(-n2ncc3c2CC(C)(C)CC3NC(=O)c2ccoc2C)cc1 (stereo not given)	-6.4	?	?	16.7*	15.4
O=C(N1CCOCC1)C1(S(=O)(=O)c2ccccc2)CC=CC1	-34.5	23.1%	7.1%	-2.8	-1.4
CCCCCCCCNCCS(=O)(=O)NCCCCCCCC	-101.8*	.	.	.	.
CCc1ccc(NC(=O)Cn2c(=O)n(Cc3ccc(C)cc3)c(=O)c3cccnc32)cc1	7.5	.	.	.	.
COc1ccc(/C=C2/C(=O)N=C(N)N2C)cc1OC	-7.0	11.7µM*	2.1%	1.0	10.9
O=C(CSc1nc(=O)n(CCN2CCOCC2)c2c1CCC2)Nc1ccc(F)cc1F	32.2	.	.	.	.
O=C(Cn1c(=O)c2cc(Cl)ccc2n2nncc12)Nc1ccccc1	7.9	.	.	.	.
Brc1ccc(OCCCCN2CCCCC2)cc1	-7.9	5.22µM*	-27.2%	-3.4	2.6
Cc1cccc(OCCCCCN2CCOCC2)c1C	-24.5	?	-1.9%	-3.1	-8.6
Cc1cc(C)cc(Oc2c(C(F)(F)F)oc3c(CN4CCCC(C)C4)c(O)ccc3c2=O)c1 (stereo not given)	18.7	.	.	.	.
O=C(Nc1ccc(OC(F)(F)F)cc1)c1noc2c1CCCC2	56.4	.	.	.	.
O=C(Nc1nc2c(s1)CN(Cc1ccccc1)CC2)C1CCCC1	38.3	?	?	22.7*	28.5
COc1cccc(C(=O)Nc2ccc(NC(=O)c3ccc(C(C)(C)C)cc3)cc2)c1	-96.9*	.	.	.	.
O=C(COc1ccccc1Cl)NC(=S)Nc1ccc(CN2CCOCC2)cc1	-25.4	?	9.7%	-3.2	-1.6
Cn1c(-c2ccc(C(C)(C)C)cc2)n[nH]c1=S	38.9	-21.4%	60.5%	36.1*	59.2*
CCOc1ccc(-c2cc(C(=O)NCCCn3ccnc3)c3cc(Br)ccc3n2)cc1	-76.6*	?	1.65µM*	-2.9	-17.7
CCCC(C)C(=O)Nc1nc(C)c(-c2csc(Nc3ccccc3OC)n2)s1 (stereo not given)	0.6	9.28µM*	?	-7.1	14.7
COc1cc(OC)c(NC(=O)c2sc3nc4n(c(=O)c3c2C)CCCC4)cc1Cl	0.1	.	.	.	.
COc1ccc(C(CNC(=O)c2cccc(S(=O)(=O)N3CCCC3)c2)N2CCCC2)cc1 (stereo not given)	-11.3	?	?	.	.
COc1ccc(C2CC2/C(=N/O)c2ccccc2)cc1 (stereo not given)	20.9	130.3%	51.8%	31.2*	44.9
Cc1ccc(CN(C(=O)c2cc(=O)c3cc(C)cc(C)c3o2)C2CCS(=O)(=O)C2)cc1 (stereo not given)	20.7	9.28µM*	3.29µM*	-0.7	-7.0
CC(O)(c1cccc(F)c1)c1nc(-c2cccc(C(F)(F)F)c2)cs1 (stereo not given)	6.0	.	.	.	.
Cc1cc(C)c2[nH]c(=O)c(CN(CC3CCCO3)C(=S)Nc3ccccc3)cc2c1 (stereo not given)	-10.0	-5.1%	-8.8%	-0.7	-6.9
OCCC1CN(Cc2cccc3nonc23)CCN1C1CCCCC1 (stereo not given)	-1.1	14.7µM*	-1.8%	-2.4	7.2
CCOC(=O)CCCN1C(=O)CCn2nc(-c3cn(C)c4ccccc34)cc21	-7.7	.	.	.	.
SMILES	HCMV antiviral	Pf growth 96h	Pf growth 48h	Cycloheximide cs	Shiga toxin inh
Cc1ccc(NC(=O)c2cccc(C(=O)OC(C)C)n2)c(Br)c1	-1.8	?	10.0%	22.9*	74.6*
COc1cc(NC(=O)CN2CCCN(Cc3cccc(F)c3)S2(=O)=O)cc(OC)c1	-27.5	.	.	.	.
CCOC(=O)Cc1csc(NC(=O)c2ccco2)n1	35.7	.	77.5%	49.7*	50.2*
Cc1ccc(S(=O)(=O)N(C)c2ccc(OCC(=O)Nc3nc4c(ccc5ccccc54)s3)cc2)cc1	24.0	-27.9%	1.3%	2.3	2.4
Cc1ccc2cc3cc(C(=O)NC4CC4)oc3nc2c1	-0.6	?	-5.3%	26.4*	30.4
CCC(CC)c1nnc(NC(=O)C2CCCO2)s1 (stereo not given)	41.6	?	41.6%	18.6*	17.4
C=C(C)[C@]12C[C@@H](C)[C@@]34OC(Cc5ccccc5)(O[C@@H]1[C@@H]3C=C(COC(=O)Cc1cc(OC)c(O)cc1I)C[C@]1(O)C(=O)C(C)=C[C@@H]41)O2	.	.	.	36.1	27.3
Cc1ccc2nc(-c3ccc(NC(=O)COc4ccccc4)cc3)sc2c1	39.6	.	.	.	.
Cc1cc(C)cc(NC(=O)COc2cccc3c(=O)n(C)ccc23)c1	6.2	.	.	.	.
C/C(N)=C(/C#N)C(=O)CSc1nnc(Nc2cccc(C)c2C)s1	57.0	17.3%	?	21.9*	39.9*
Cc1cc(C)n2nc(SC(C)C(=O)N3CCC4(CC3)OCCO4)nc2n1 (stereo not given)	-5.2	-26.5%	2.62µM*	0.2	-5.7
Cc1ccc(Cl)cc1-n1c(CCC(=O)O)ccc1-c1cccs1	23.8	.	.	.	.
COc1ccc(C(=O)COC(=O)c2cccc(NC(=O)c3ccc(OC)c(OC)c3)c2)cc1	26.6	.	.	.	.
COc1cccc(C(=O)Nc2ccc3c(C)cc(=O)oc3c2)c1	60.3	34.5%	300.4%	61.5*	114.8*
CCOC(=O)c1cnc2c(ccc3ccccc32)c1Nc1ccc(OCC)cc1	16.5	.	.	.	.
Oc1c(Cl)cc(Cl)cc1/C=N/NC(=S)NC1CC2C=CC1C2 (stereo not given)	-67.8*	?	0.828µM*	0.8	30.9
CCCCN1C(=O)C(CC(=O)NCCCN(C)C)CC(C(=O)N2CCCCCC2)=C1C (stereo not given)	15.4	.	.	.	.
COc1cc2c(cc1OC)C1=CC(=O)C(=O)N1C(C)(C)C2	?	8.6%	?	0.9	-3.2
Cc1nn(C)c(C)c1NC(=S)Nc1ccc(S(=O)(=O)Nc2ncccn2)cc1	-19.4	-18.6%	-3.5%	-1.2	-4.1
COc1ccc(Cl)cc1NC(=O)C1CCCN(c2ncnc3onc(C)c23)C1 (stereo not given)	-77*	.	.	.	.
O=C(OCc1ccc(Br)cc1)c1cccc(S(=O)(=O)N2CCCC2)c1	-29.3	10.4µM*	?	.	.
O=C(C=Cc1cccc(O)c1)c1ccccc1O	93.3	.	.	.	.
C/C(=N\NC(=O)c1cccc(Cl)c1)c1cccc(NC(=O)C(C)C)c1	7.5	?	-9.7%	30.4*	46.1*
Clc1ccc(-c2cc(-c3nnc4n3CCCCC4)c3ccccc3n2)cc1	-72.4*	-15.3%	6.8%	-1.7	-0.4
CCCCCCn1c(=O)n2n(c1=O)[C@@H]1CN(S(=O)(=O)c3ccc(C)cc3)C[C@]1(O)[C@@H](OC(=O)NCC1CCCCC1)C2	-21.2	.	.	.	.
SMILES	HCMV antiviral	Pf growth 96h	Pf growth 48h	Cycloheximide cs	Shiga toxin inh
Cc1nc(NC(=O)c2ccccc2)sc1-c1csc(NCc2ccccc2)n1	?	.	?	18.7	-5.7
CCC(C)C(=O)Nc1nc(C)c(-c2csc(Nc3cc(OC)ccc3OC)n2)s1 (stereo not given)	-38.8	9.28µM*	2.33µM*	-1.8	-12.1
Cc1cccc(-n2ncc3c(NCCCN4CCCC4=O)ncnc32)c1	51.2	7.8%	104.1%	58.1*	77.1*
Cn1c(=O)[nH]c(=O)c2c1nc(N1CCCCC1)n2CC(O)COc1ccccc1 (stereo not given)	1.3	?	-5.3%	-1.9	-13.1
O=C(NCc1ccccc1Cl)C(=O)NCC(c1cccs1)S(=O)(=O)c1cccs1 (stereo not given)	-61.5*	.	.	.	.
Cc1ccsc1/C=N/NC(=O)Cc1cccn1C	-27.9	-8.0%	25.9%	21.3*	50.2
NS(=O)(=O)c1cc(Cl)c(NC(=O)COC(=O)c2ccccn2)c(Cl)c1	-36.4	-28.0%	-18.9%	.	.

Screens from PubChem BioAssay.
